In all, about 390,000 compounds went through this assay and about 4,700 (1.2%) were called active. A call without a number means that no potency is given here. Inconclusive results (about 4%) are left out. Calls follow the shape of the dose curve; as a rule, active = well fitted inhibition curve with a large enough effect; inconclusive = small, poorly fitted or top-dose-only effect, or another doubt; inactive = no such curve, though single readings can be large or run the other way. Only a selection was taken, and actives are over-represented in it overall.
Potency is read from the fitted curve at half-maximal effect.

The target in this experiment is DNA polymerase eta (Homo sapiens) (UniProt Q9Y253). Description: qHTS for Inhibitors of Polymerase Eta. The conditions noted are these: recombinant Pol eta, fluorescent DNA replication assay; series mostly up to 114 µM. The essentials: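 Pol eta (10 nM) was preincubated with compounds for 15 min at room temperature, after which fluorescent replication substrate (50 nM final) was added to start the reaction. Fluorescence was read kinetically at 0 and 10 min.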
Chain of DNA polymerase eta (Homo sapiens) (Q9Y253 whole entry, looked up): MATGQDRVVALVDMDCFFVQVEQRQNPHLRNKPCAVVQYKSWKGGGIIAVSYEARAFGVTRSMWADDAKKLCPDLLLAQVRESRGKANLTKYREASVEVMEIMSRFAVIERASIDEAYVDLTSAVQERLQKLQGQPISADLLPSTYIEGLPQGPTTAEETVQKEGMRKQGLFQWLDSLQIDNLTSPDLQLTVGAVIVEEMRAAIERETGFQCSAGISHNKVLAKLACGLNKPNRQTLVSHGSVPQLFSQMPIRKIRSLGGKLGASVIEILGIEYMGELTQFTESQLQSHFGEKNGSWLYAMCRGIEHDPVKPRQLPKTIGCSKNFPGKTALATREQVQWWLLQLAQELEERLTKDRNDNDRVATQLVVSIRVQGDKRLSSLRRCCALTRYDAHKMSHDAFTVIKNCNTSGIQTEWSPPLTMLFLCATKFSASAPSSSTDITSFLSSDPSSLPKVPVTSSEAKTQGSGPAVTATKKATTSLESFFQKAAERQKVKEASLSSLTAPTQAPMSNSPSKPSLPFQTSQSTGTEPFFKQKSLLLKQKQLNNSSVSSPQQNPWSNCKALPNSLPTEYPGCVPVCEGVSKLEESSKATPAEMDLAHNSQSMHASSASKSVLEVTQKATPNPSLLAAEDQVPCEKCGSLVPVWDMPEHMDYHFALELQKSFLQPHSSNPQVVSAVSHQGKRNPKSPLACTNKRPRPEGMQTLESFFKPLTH
For the compound `CCOC(=O)c1ccc(CN(Cc2ccccc2)S(=O)(=O)c2ccc(Cl)cc2)cc1`, the Potency entry was “inactive”. With `Cc1ccc(N2NC(=O)/C(=C/C=C/c3ccco3)C2=O)cc1C`, the Potency is 79.4 µM (active). As for `O=C(NCCc1ccc(Cl)cc1)c1ccc2c(c1)N(Cc1ccc(F)cc1)C(=O)CS2`, the Potency result is “inactive”.

For the compound `O=c1cc(CSc2ncn[nH]2)[nH]c2ccc(F)cc12`, the Potency entry is “inactive”.

On to `CC(=O)c1ccc(S(=O)(=O)N2CCC(Oc3ccc(-n4cnnn4)cc3)CC2)cc1`, for which the Potency entry is “inactive”. In the case of `CCOc1cccc2c1N[C@@H](c1ccc(C(=O)O)cc1)[C@H]1CC=C[C@@H]21` it was 8.91 µM (active); in that of `CC(=O)Nc1ccc(C(=O)OCC(=O)Nc2ccc([N+](=O)[O-])cc2C(F)(F)F)cc1`, “inactive”; in that of `Cn1c(=O)c2c(SCC(=O)N3CCc4ccccc43)nc(-c3ccc(Cl)cc3)nc2n(C)c1=O`, “inactive”. In the case of `CCCN(CCC)CCCNC(=O)Cn1cc2c(n1)-c1c(oc(C(=O)N3CCCC3)c1C)CC2` it was “inactive”. As for `COc1ccc(C)cc1N(C)C(=O)c1c(C)oc2ncnc(N3CCOCC3)c12`, the entry is “inactive”. As to `CCCN(CCC)C(=O)C(Cc1ccccc1)NS(=O)(=O)c1ccc2c(c1)c(=O)n(C)c(=O)n2C` (configuration not stated), the Potency entry was “inactive”.

As for `CCOc1cccc2sc(N3CCN(C(=O)C4CC4)CC3)nc12`, the Potency result is “inactive”.

For `C#CCOCCOCCOCCNc1nc(N2CCN(C(=O)[C@H](CCC(=O)O)n3cc(C(N)CO)nn3)CC2)nc(N2CCN(C(=O)[C@H](Cc3ccc(O)cc3)n3cc(C(N)[C@H](C)CC)nn3)CC2)n1` (some centres not stated), the Potency result is “inactive”. As for `Cc1ccc(-c2cc(C(F)(F)F)n3ncc(C(=O)N4CCCCC4c4cccnc4)c3n2)cc1` (configuration not stated), the Potency entry is “inactive”. With `CN(CCOc1ccccc1)Cc1nc2cc(Cl)ccc2c(=O)[nH]1`, the Potency entry is “inactive”. Consider `COc1ccc(CCNC(=O)CSc2nc(-c3ccc(OC)c(OC)c3)ccc2C#N)cc1`, for which the Potency result is “inactive”.

Turning to `CN(C)C(CNC(=O)CCCOc1ccccc1)c1ccco1` (configuration not stated), the Potency entry is “inactive”. In the case of `CCN(CC)CCNc1ncnc2c1cnn2-c1cc(Cl)ccc1C`, the Potency result is “inactive”. With `Cc1c(C(=O)N2CCCC2)oc2c1-c1nn(CC(=O)NCc3ccc(OC(C)C)cc3)cc1CC2`, the Potency entry is “inactive”. For the compound `COc1ccc(NC(=O)CCN2CCN(CCO)CC2)cc1`, the Potency entry was “inactive”. As for `Cc1ccc2nc(SCC(=O)Nc3cccc4ccccc34)nc(=O)n2c1`, the entry is “inactive”; as for `Cc1ccc(S(=O)(=O)Nc2nc(N)n(-c3ccccc3)n2)cc1`, “inactive”; as for `CC(Oc1ccccc1)C(=O)Nc1oc(-c2ccco2)c(-c2ccco2)c1C#N` (configuration not stated), 20 µM (active). In the case of `Cc1csc2nc(COC(=O)c3ccc(NC(=O)COc4ccccc4F)cc3)cc(=O)n12` it was “inactive”; in that of `Cc1ccc(C)c2c1cc(C)c1nnc(SCC(=O)Nc3cccc(C(=O)O)c3)n12`, “inactive”; in that of `C=C1c2c(Cl)ccc(O)c2C(O)=C2C(=O)[C@]3(O)C(O)=C(C(N)=O)C(=O)[C@@H](N(C)C)[C@@H]3[C@@H](O)C12` (some centres not stated), 35.5 µM (active).

Consider `COCCNc1ncnc2c1c(-c1ccccc1)cn2-c1ccc(C)c(Cl)c1`, for which the Potency entry was “inactive”. Regarding `CCC(=O)N1CCc2cc(S(=O)(=O)NCCC(=O)Nc3cccc(C)c3C)ccc21`, the Potency entry was “inactive”.

For the compound `Cc1ccc2oc3c(c(=O)c2c1)C(c1ccc([N+](=O)[O-])cc1)N(CCCN1CCOCC1)C3=O` (configuration not stated), the Potency entry is “inactive”. In the case of `Cc1ccn2c(=O)nc(SCC(=O)NCc3ccc(F)cc3)nc2c1` it was 28.2 µM (active). On to `COc1ccccc1NC(=O)CSC1=Nc2ccccc2C2=NC(CC(=O)NCc3cccs3)C(=O)N12` (configuration not stated), for which the Potency entry was “inactive”. Turning to `CCOc1ccccc1Nc1nnc(SCc2ccc(C(=O)OC)o2)s1`, the Potency result is “inactive”. On to `CCc1ccc(NS(=O)(=O)c2ccc3[nH]cc(C(=O)NCCc4cccc(C)c4)c(=O)c3c2)cc1`, for which the Potency result is “inactive”.

Take `COc1ccc2c(c1)Cc1sc(NC(=O)c3ccccc3Br)nc1-2`: the Potency entry was “inactive”. Consider `Cc1ccc(NC(=O)Nc2sc3nc4n(c(=O)c3c2C)CCC(C)CC4)c(Cl)c1` (configuration not stated), for which the Potency result is “inactive”.

Take `COc1ccc(CCNC(=O)Cn2c(=O)cc(C(F)(F)F)c3c(C)nn(C)c32)c(OC)c1`: the Potency entry was “inactive”. Consider `CCN(CC)c1ccc(NC(=O)Cn2nc3c(cc2=O)CCCC3)c(C)c1`, for which the Potency result was “inactive”. For `CCCNC(=O)c1ccc2c(c1)ncn2-c1ccc(C)cc1C`, the Potency result is “inactive”. Consider `COCCNC(=S)Nc1cc(S(=O)(=O)N2CCOCC2)ccc1N1CCCCC1`, for which the Potency result was “inactive”.

As for `COc1cccc2c(C)c(C(=O)O)[nH]c12`, the Potency is 12.6 µM (active). Take `O=C(CCc1ccccc1)NCCc1cccs1`: the Potency result was “inactive”. Take `CCOc1ccccc1NC(=O)Cc1cccs1`: the Potency was 44.7 µM (active). Take `Cc1nc2c(C(=O)NCc3ccc4c(c3)OCO4)c[nH]n2c(=O)c1Cc1ccccc1F`: the Potency was 89.1 µM (active).

As for `CCOc1ccc(NC(=O)c2cn(C3CCCCC3)c(=O)c3c2c2ccccc2n3C)cc1`, the Potency result was “inactive”.

With `COc1ccc(Cl)cc1NC(=O)CSc1nc(=O)[nH]c2c1CCCC2`, the Potency result was “inactive”. As for `CCNC(=O)CC1C(=O)N(c2ccc(F)cc2)C(=O)N1Cc1ccc(C)cc1` (configuration not stated), the Potency result was “inactive”. Take `Cc1cc(C(C)(C)C)cc(S(=O)(=O)Nc2ccc(C(=O)O)cc2)c1C`: the Potency result was “inactive”. As for `CC1=C(C(=O)Nc2ccccc2)C(c2ccc(C)cc2)n2nc(SCc3ccccc3C)nc2N1` (configuration not stated), the entry is “inactive”; as for `O=C1/C(=C\c2cccnc2)CN(Cc2ccccc2)C/C1=C\c1cccnc1`, 50.1 µM (active); as for `CCOC(=O)c1c(NC(=O)CSc2nnc(CN3CCOCC3)n2C)sc2c1CCCC2`, “inactive”. As for `Cc1cc(C)c2nc(SCC(=O)N(C)C3CCS(=O)(=O)C3)cc(C)c2c1` (configuration not stated), the entry is “inactive”.

Turning to `NC(=O)CSc1nnc(NC(=O)c2ccc(Br)o2)s1`, the Potency is 20 µM (active). On to `CC(NC(=O)c1cc2c(=O)n3ccccc3nc2n(C(C)C)c1=N)c1ccccc1` (configuration not stated), for which the Potency result was “inactive”. As for `C#CCOCCOCCOCCNc1nc(N2CCN(C(=O)C([C@@H](C)CC)n3cc(C(N)COC(=O)C(F)(F)F)nn3)CC2)nc(N2CCN(C(=O)[C@H](Cc3ccc(O)cc3)n3cc(C(N)[C@H](C)CC)nn3)CC2)n1` (some centres not stated), the Potency entry was “inactive”. In the case of `COc1ccc(CNC(=O)Cc2coc3ccc(C(C)C)cc23)cc1` it was “inactive”; in that of `Cc1ccc(Cn2c(C)nc3c(c2=O)c2nc4ccccc4nc2n3Cc2ccco2)cc1`, 22.4 µM (active); in that of `C/C=C(\C)C(=O)N1CC2(CC(c3cccc(NC(=O)CCCCC)c3)=NO2)C[C@@H]1C(N)=O` (some centres not stated), “inactive”. In the case of `Cc1ccc2c(c1)c1c(c(=O)n(-c3ccccc3)c(=O)n1CC(=O)c1ccc(Cl)cc1)n2C` it was “inactive”.

In the case of `Nc1ccc2nc3c(=O)[nH]c(=S)[nH]c3nc2c1`, the Potency is 1.12 µM (active). In the case of `COc1ccc(-c2nc3c4ccccc4n(CC(=O)Nc4ccc(C(C)=O)cc4)c(=O)n3n2)cc1` it was “inactive”. As for `CC(C)c1ccc(Cn2c(COc3ccccc3)nc3ccccc32)cc1`, the entry is “inactive”. For the compound `Cc1ccc(-c2nnc(Nc3cccc(Br)c3)c3ccccc23)cc1S(=O)(=O)NCC1CCCO1` (configuration not stated), the Potency entry is “inactive”.

As for `Cc1cccc(Nc2nc(C)nc(N)c2S(=O)(=O)c2ccccc2)c1`, the Potency entry is “inactive”. Take `O=C(COC(=O)c1ccccc1O)NCc1ccco1`: the Potency is 79.4 µM (active). In the case of `CCOC(=O)C1CCN(C(=O)CSc2c3c(nc4ccc(Cl)cc24)CCCC3)CC1` it was “inactive”; in that of `CCN(CC)S(=O)(=O)c1ccc2c(c1)nc(CN(C)C(=O)Nc1ccc(Cl)cc1)n2C`, “inactive”; in that of `Cc1cccc(NC(=O)CSc2nc3c(oc4ccccc43)c(=O)n2-c2ccc(F)cc2)c1`, “inactive”.

(Values after PubChem BioAssay AID588591 (National Center for Advancing Translational Sciences (NCATS), 2011).)
